Screening results (PubChem BioAssay)
hNpr1 antagonist – human Npr1 receptor antagonism; P16066; HEK293 hNpr1 GloSensor cGMP, ANP-stimulated luminescence; Potency, µM (top dose mostly 46.3 µM), for inactives: at the top dose activity change, negative = inhibition, actives largely listed as inhibitors; hit rate 1.6% among 76,000; AID 1347048; calls by dose curve; also: nearly all actives have a fitted effect of over 60% in size
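HEK293 cells stably expressing human Npr1 and cGMP GloSensor pGS-40F, loaded 2 h with 2% GloSensor reagent, given compound 30 min at room temperature. Luminescence read before and 20 min after 0.1 nM hNppA.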
GPT2 inhibitor – blocks human glutamate pyruvate transaminase 2; Q8TD30; Recombinant GPT2, coupled pyruvate oxidase/HRP Amplex Red fluorescence; Potency, µM (titrated, usually from 57.7 µM), for inactives: top-dose activity change, negative = inhibition, most hits filed as inhibitors; hit rate 0.25% among 100,000; AID 1671188; also: nearly all actives have a fitted effect of over 60% in size
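Recombinant GPT2 (10ng/uL) with 250uM a-KG and 2mM L-alanine, 30 min at room temperature, in HEPES pH 7.5 buffer. Pyruvate detected by pyruvate oxidase/HRP/Amplex Red fluorescence after 30 min in the dark; AOA (50uM) as positive control.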
3T3 cytotox – cytotoxic compounds in NIH 3T3 cells. hit rate 4.3% among 94,000. NIH 3T3 viability, CellTiter-Glo ATP luminescence, 48-72 h. Potency, µM (highest dose often 96.7 µM), for inactives: top-dose activity change, negative = cytotoxicity, most hits filed as inhibitors. AID 1345082; also: nearly all actives have a fitted effect of over 55% in size
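Cells were seeded at 400 per well, treated with pin-transferred compound, and kept 48 or 72 hr at 37 °C before CellTiter-Glo addition and luminescence imaging of cellular ATP.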
HEK293 tox – kills HEK 293 cells | HEK 293 viability, ATP luminescence (CellTiter-Glo), 48-72 h | Potency, µM (series often up to 115 µM), for the others: at the top dose activity change, negative = cytotoxicity, hits mostly inhibitors | hit rate 6.6% among 94,000 | AID 1345083; also: nearly all actives have a fitted effect of over 60% in size
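Cells seeded first (HEK 293, 250 cells/well), then compound added by pintool. Incubation ran 48 or 72 hr at 37 degree Celsius. CellTiter-Glo was added and luminescence imaged after 10 min at room temperature.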
Luciferase inh – inhibitors of firefly (Photinus pyralis) luciferase. P08659. purified P. pyralis luciferase, luminescence, biochemical. Potency, µM (highest dose often 115 µM), actives largely listed as inhibitors. hit rate 2.5% among 76,000. AID 1347043; also: nearly all actives have a fitted effect of over 65% in size
Target sequence (P08659 whole entry, looked up): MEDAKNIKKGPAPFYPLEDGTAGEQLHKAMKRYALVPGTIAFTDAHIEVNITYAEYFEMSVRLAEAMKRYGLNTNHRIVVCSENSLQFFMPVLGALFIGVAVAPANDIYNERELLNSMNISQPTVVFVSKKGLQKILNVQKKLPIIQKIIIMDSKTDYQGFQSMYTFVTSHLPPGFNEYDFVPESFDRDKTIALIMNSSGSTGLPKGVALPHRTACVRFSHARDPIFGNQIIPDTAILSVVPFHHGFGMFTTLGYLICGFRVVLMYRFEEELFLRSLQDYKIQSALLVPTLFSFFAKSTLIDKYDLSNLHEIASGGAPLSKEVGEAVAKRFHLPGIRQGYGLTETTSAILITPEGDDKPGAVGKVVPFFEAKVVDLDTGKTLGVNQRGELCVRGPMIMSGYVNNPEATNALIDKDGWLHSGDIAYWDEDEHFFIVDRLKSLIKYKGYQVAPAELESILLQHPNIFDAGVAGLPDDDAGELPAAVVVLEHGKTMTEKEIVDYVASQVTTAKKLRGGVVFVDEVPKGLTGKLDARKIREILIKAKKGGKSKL
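Cell-free enzyme assay, 10nM P. pyralis luciferase, luciferin and ATP each at 10uM. Inhibition profiled over a 6-point titration, read as luminescence.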
Numbers without * were called inactive; i = inactive; ? = inconclusive; · = not tested or not shown; ! = not confirmed by another sample; [ ] = remark or other dose. Only some compounds are listed: those with a hit (about 10% of all), similar ones and a draw of the others. Unless noted, calls follow the shape of the dose curve; as a rule, active = well fitted curve in the direction sought with a large enough effect; inconclusive = small, poorly fitted or top-dose-only effect, or another doubt; inactive = no such curve, though single readings can be large; an effect the other way counts as inactive or inconclusive. % is scaled to controls: 0 for no effect and ±100 for the full control effect; potency is read from the fitted curve at half-maximal effect.

SMILES	hNpr1 antagonist	GPT2 inhibitor	3T3 cytotox	HEK293 tox	Luciferase inh
COCCN1CCNc2nc(COc3ccc(Oc4ccccc4)cc3)n(Cc3ccccc3)c2C1=O	-22%	-3%	45µM*	?	i
CC(=O)NC1(C)CCN(Cc2ccc(-c3cccc(Cl)c3)cc2)C1 (centres undefined)	-22%[70.6 µM]	-1%[88.5 µM]	?	89µM*	i
COc1cc(C)ccc1S(=O)(=O)N1CCCCC1CN1CCOCC1 (centres undefined)	-1%	i	-1%	?	i
Cc1ncccc1OCC1CN(Cc2cccc(C(F)(F)F)c2)C(=O)c2c(ccnc2-c2ccc(OCC(=O)O)cc2)O1 (centres undefined)	12%	-10%	?	-3%	i
COc1ccccc1-c1[nH]nc2ncc(-c3cccc(O)c3)nc12	-5%[70.6 µM]	i	?	40µM*	i
COc1ncccc1-c1cnc2n[nH]c(-c3ccccc3)c2n1	-17%[70.6 µM]	3%[88.5 µM]	50µM*	71µM*	i
Fc1ccc(-c2c3cccc(C(F)(F)F)c3nn2Cc2ccc(F)cc2Cl)cc1	·	-2%	·	·	·
COCC(=O)N[C@H]1C[C@@H](CO)N(Cc2ccc(C)o2)C1	-1%	i	i	4%	i
Cc1cc(=O)n(CC(=O)Nc2ccc(C(C)C)cc2)c(N2CCN(c3ccccc3)CC2)n1	-1%	3%	32µM*	?	i
COc1ccc(OCc2nc3c(n2Cc2ccccc2)C(=O)N(Cc2ccccc2)CCN3)cc1OC	2%	-7%	?	?	i
c1ccc(CCc2noc(CN3CCCCC3CCn3cccn3)n2)cc1 (centres undefined)	-2%	-16%	-27%	?	i
CCCN(C)C(=O)Cc1ccc(N(Cc2ccc(F)cc2)C(=O)c2ccco2)cc1	-12%	i	?	?	i
COCCNC(=O)[C@@H]1Cc2cn(Cc3ccccn3)c3cccc(c23)[C@H](CC(C)C)N1	0%[70.6 µM]	?	?	28µM*	i
O=C(N1CCC(Cc2noc(-c3ccc(F)cc3)n2)C1)C1(c2ccccc2)CC1 (centres undefined)	·	i	?	40µM*	·
COCCCNC(=O)N1Cc2ccccc2OC2(CCN(C(C)C)CC2)C1	-12%	i	-20%	?	i
CN(CCc1noc(C2CN(Cc3ccc(Cl)c(F)c3)C2)n1)S(C)(=O)=O	-1%	-8%	?	40µM*	i
C[S+](=O)([O-])c1cccc(-c2ccc3ncn(-c4ccc(F)cc4F)c(=O)c3n2)c1	0%[70.6 µM]	-15%[88.5 µM]	?	?	i
CC(C)c1nc2c(c(-c3ccc(O)cc3)n1)CN(Cc1ccc(C(F)(F)F)cc1)CC2	2%	-2%	?	40µM*	i
O=C(Nc1ccc(-c2nnc3n2CCCC3)cc1)C1CC1	-1%	i	-6%	7%	i
COCCN1CCCCC(CC(=O)Nc2ccc(OC)c(OC)c2)C1=O (centres undefined)	1%	i	-8%	-23%	i
CCC(=O)N1CCc2c(C(=O)Nc3cc(OC)cc(OC)c3)cccc21	-1%	1%	i	-4%	i
Cc1ccc(-c2cc3c(=O)n(CCNC(=O)Cc4ccsc4)ccn3n2)cc1C	-16%	-6%	?	?	5µM*
COc1ccc(-c2cc(N3CCCN(C(=O)c4ccccc4)CC3)n[nH]2)cc1	3%	-1%	-11%	?	i
CCOc1ccccc1CN1CCC2(CCN(C(=O)C3CC3)CC2)Oc2ccccc21	16%	i	25µM*	45µM*	i
CN1C[C@H](C(=O)NCCOc2ccccc2)C[C@H]1c1cccc(C(F)(F)F)c1	-16%[70.6 µM]	-19%[88.5 µM]	?	100µM*	i
SMILES	hNpr1 antagonist	GPT2 inhibitor	3T3 cytotox	HEK293 tox	Luciferase inh
CCN1C(=O)CCN(Cc2cccc(OC)c2OC)CC12CCOCC2	0%	i	-9%	i	i
O=C(NC1CC1)c1ccc2nnc(Cc3ccco3)n2c1	·	i	-13%[138 µM]	i	·
Cc1ccc(C(=O)N2CCCC3(C2)Nc2cccnc2NC3=NC2CCCC2)cc1F (centres undefined)	3%	-27%	?	71µM*	i
COc1ccccc1CC(=O)N1CCC2(CC1)N=C(c1ccccc1)NO2	-1%	1%	-4%	-9%	i
CN1CCOc2c(C(=O)NCCc3cnc[nH]3)cc(-c3cccc4[nH]ccc34)cc21	-1%[70.6 µM]	i	89µM*	?	?
O=C1OCC2(CCN(Cc3cccc(OC(F)(F)F)c3)C2)N1c1ccncc1 (centres undefined)	7%[70.6 µM]	-2%[88.5 µM]	?	100µM*	i
CCCN1CCc2nc(C(=O)Nc3nc(C)cs3)oc2CC1	-2%[70.6 µM]	-3%[88.5 µM]	-23%[138 µM]	?	20µM*
c1ccc(CN[C@H]2CO[C@H]3[C@@H]2OC[C@@H]3n2cc(CC3CCCCC3)nn2)cc1	-20%[70.6 µM]	i	35µM*	?	i
Cc1nn(-c2ccccc2)c2c1C(C1CC1)N(C1CN(C(=O)NC(C)(C)c3ccccc3)C1)C2=O (centres undefined)	·	·	14µM*	?	·
O=C(NCCN1CCCCC1)c1ccc(-c2ccc(N3CCCCC3)nc2)cc1	-3%	i	20µM*	?	?
COc1ccc(CNC(=O)N2CCC(c3noc(-c4cccnc4)n3)C2)cc1 (centres undefined)	3%	i	-16%	-21%	i
CNC(=O)[C@@H]1CN(C(=O)c2cccn2C)C[C@H]1COC	-17%	-2%	-17%	-1%	i
OC(c1cccc(C(F)(F)F)c1)c1nc(Nc2ccncc2)n[nH]1 (centres undefined)	-12%[70.6 µM]	1%[88.5 µM]	-66%[138 µM]	?	i
Cc1nc(-c2ccc(CN3CCCC(CN)C3)cc2)[nH]c(=O)c1C (centres undefined)	-5%	-7%	-7%	-15%	i
CC1(C(=O)N2CCC(c3ccccc3)CC2)COCc2cnc(Nc3ccccc3)nc21 (centres undefined)	?	-20%[88.5 µM]	45µM*	63µM*	i
COc1ccccc1CCC(=O)N1CCC(N2CC3CC(C2)[C@H]2CCCC(=O)N2C3)CC1 (some centres undefined)	0%	i	-2%	-27%	i
CCOc1ccc2c(n1)CCN(C(=O)Nc1cccc(CC)c1)C2	-30%	i	?	?	?
O=C(CN1CCCCCC1)N1CCC2(CC1)CN(Cc1ccccc1)CC2CO (centres undefined)	-15%	3%	-18%	?	i
COc1ccc(CN2CCC3(CC2)CC(c2cccc(C(F)(F)F)c2)=NO3)cc1	2%	i	?	50µM*	i
